Test results reported in PubChem BioAssay AID588855 (National Center for Advancing Translational Sciences (NCATS), 2011).
Out of some 410,000 compounds screened, about 5,000 (1.2%) were called active. Where a call stands in place of a potency, no number is given. About 13% were inconclusive and are not listed. Calls come from the whole dose curve; as a rule, active = well fitted inhibition curve with a large enough effect; inconclusive = small, poorly fitted or top-dose-only effect; inactive = no such curve, though single readings can be large or run the other way. The sample as a whole holds a higher share of actives than the screen did.

Assay: qHTS for Inhibitors of TGF-b; note: nearly all actives have a fitted effect of over 65% in size
Details: HepG2 CAGA-GFP TGF-b/SMAD3 reporter, GFP fluorescence, 18 h, TGF-beta stimulated, 500 pg/mL final; series mostly up to 46.1 µM
From the text: TGF-b is a main component in the TGF-b signaling pathway which plays diverse roles in cellular and development pathways. TGF-b is the mediated by the transcription factors Smads. Although the Smad-dependent pathway is the primary canonical TGF-b signaling node, TGF-b1 can also activate alternative signaling pathways, including those involving MAPK (ERK, JNK and p38). This interaction may mediate or enhance Smad-dependent responses, or can exert Smad-independent effects. The complexity of this signaling cascade allows the TGF-b superfamily to perform unique, overlapping or redundant functions. We believe that targeting the TGF-beta pathway at the Smad-transcription factor level may eliminate the consequences of disrupting the entire pathway and offer specificity without affecting other signaling pathways. Smad3 is the primary transducer of TGF-b's signals and Smad3 regulates many functions attributed to TGF-b signaling. We hypothesize that Smad3 inhibitors will selectively eliminate Smad3-specific TGF-beta signals without undesired off-target effects. We aim to identify Smad3-small molecule antagonists using a quantitative high throughput screening (qHTS) approach.
A high-throughput assay was developed to screen the NIH Molecular Libraries Small Molecule Repository (MLSMR). This is a cell based assay, where TGF-b is tagged with GFP. A counterscreen is run that looks at cytotoxicity (please see summary AID).
MH087449NIH Chemical Genomics Center [NCGC]
NIH Molecular Libraries Probe Centers Network [MLPCN]
Assay Submitter (PI): Sushil Rane, National Institute of […]
Suspensions of trypsinized HEPG2 CAGA-GFP cells were dispensed into white, tissue culture-treated, solid 1536-well plates at 5uL/well (1000 cells/well final concentration) in DMEM medium supplemented with 1% FBS. Plates were incubated at 37 degrees C for 2 hours, after which 23 nL of compounds or DMSO were delivered to each well using a pin tool. One uL of recombinant TGF-beta in DMEM (1% FBS) was then dispensed (500 pg/mL final concentration), and plates were incubated at 37 degrees C for 18 hours. The plates were measured on an Acumen eX3 Explorer plate reader for GFP fluorescence (ex488/em500-530). GFP values were calculated by determining the mean GFP fluorescence of individual cells, and compiling these values for each well to determine a total well GFP signal. The %Activity was determined from the corrected fluorescence values. A titration of the known TGF-B inhibitor SB431542 was included to monitor plate performance, while unstimulated HEPG2 (-TGF-B) control wells were used to normalize %Activity of identified inhibitors; unstimulated wells corresponded to 100%Activity (full inhibition), while stimulated cell controls (+DMSO) were used to normalize 0%Activity (no inhibition).
Concentration-response curves were fitted to the signals arising from the resulting fluorescence. The concentration-effect curves were then classified based on curve quality (r2), response magnitude and degree of measured activity, and compounds were subsequently categorized based on their curve class.
Potency is the fitted concentration of half-maximal effect.

Row | SMILES | Potency
1 | CC(NC(=O)CCC(=O)N1CCN(S(=O)(=O)c2ccc(Cl)cc2)CC1)c1ccccc1 (stereo not drawn) | inactive
2 | O=[N+]([O-])c1ccc(C=Nc2ccc(Cl)cc2Cl)s1 | 10 µM (active)
3 | Cc1ccccc1CNC(=O)c1ccc(NC(=O)N2CCCCc3ccccc32)cc1 | inactive
4 | COc1ccc(OCC(=O)Nc2cccc(C(=O)OCc3cc(=O)n4nc(C)sc4n3)c2)cc1 | inactive
5 | CCOc1ccc(CCN2C(=S)N([C@@H](CC(C)C)CN3CCC[C@@H]3CN3C(=S)NC[C@@H]3Cc3ccc(O)cc3)C[C@@H]2CC(C)C)cc1 | 10 µM (active)
6 | CCOc1ccc(CC(=O)NC2CCN(Cc3ccccc3)CC2)cc1 | inactive
7 | O=C1c2ccccc2C(=O)N1CCOc1ccc(F)cc1 | inactive
8 | CCOC(=O)c1ccc(NC(=O)Cn2c(=O)n(-c3ccc(C)cc3)c(=O)c3c2cnn3C)cc1 | inactive
9 | Cc1nn(CC(=O)N2CCN(c3cccc(C(F)(F)F)c3)CC2)c(=O)c2cc3sccc3n12 | inactive
10 | COc1ccc(OCCNS(=O)(=O)Cc2ccccc2)cc1 | inactive
11 | CCCCCCCCNS(=O)(=O)CCNC1CCCCC1 | 17.8 µM (active)
12 | CCCN(CC1COc2ccccc2O1)C(=S)Nc1ccc(C)cc1 (stereo not drawn) | inactive
13 | CCOC(=O)c1c(C)[nH]c(CCC(=O)NCCCN2CCN(c3cc(C)ccc3C)CC2)c1C | inactive
14 | CN(C)C(=O)c1nc2ccc(Cl)cn2c1CNCc1cccc(OC(F)(F)F)c1 | inactive
15 | COc1ccc(-c2cc(NC=O)c3ncc(-c4cccc(C(=O)N(C)C)c4)n3c2)c(OC)c1 | inactive
16 | Fc1cccc(Cc2c(-c3ccc(Cl)cc3)nc3ccc(Cl)cn23)c1 | inactive
17 | Cc1ccc(-c2nc3ccc(Cl)cn3c2Cc2ccccc2)cc1 | inactive
18 | CC(C)N(C(=O)[C@H]1C[C@H](CC(=O)NC(C)(C)C)C(=O)N2CCc3c([nH]c4ccc(Cl)cc34)[C@]12C)C(C)C | 11.2 µM (active)
19 | S=C(NCC1COc2ccccc2O1)Nc1ccc(Br)cc1 (stereo not drawn) | 22.4 µM (active)
20 | Cc1ccc(S(=O)(=O)/N=C(\N)c2ccc(F)cc2)cc1 | inactive
21 | Cc1nc2sc(C)c(C)n2c(=O)c1S(=O)(=O)NCCc1ccc(Cl)cc1 | inactive
22 | COc1cc(NC(=O)c2nc3ccccc3nc2C)cc(OC)c1OC | inactive
23 | Cc1nnc(C)n1-c1ccc(C(=O)Nc2cccc(Br)c2)cc1 | inactive
24 | Cc1ccc(CNC(=O)C2CCCN(S(C)(=O)=O)C2)cc1 (stereo not drawn) | inactive

Row | SMILES | Potency
25 | O=c1cc(CN2CCCCCCC2)c2c(ccc3ccccc32)o1 | inactive
26 | CCOC(=O)C1CCN(c2nc3c(S(=O)(=O)c4ccc(CC)cc4)nnn3c3ccc(Cl)cc23)CC1 | inactive
27 | COc1ccccc1Cc1c(-c2ccc(Cl)cc2)nc2ccc(Cl)cn12 | inactive
28 | O=S(=O)(NCCOc1cccc2cccnc12)c1ccc(F)cc1 | inactive
29 | O=S(=O)(NCc1ccccc1Br)c1ccccc1Br | inactive
30 | c1ccc(C2CNCc3c2ccc2ccccc32)cc1 (stereo not drawn) | 12.6 µM (active)
31 | COc1ccc(CNC(=O)CCc2c(C)nn(-c3ccc(N4CCCC4)nn3)c2C)cc1 | inactive
32 | COc1ccccc1C(=O)Nc1ccc(Nc2ccccc2)cc1 | inactive
33 | C/C(=N\NC(=O)CSc1nc2ccccc2c(=O)n1-c1ccccc1C)c1cccs1 | inactive
34 | COc1ccccc1-c1cc(C(F)(F)F)nc(S(=O)(=O)CCCC(=O)Nc2ccc(F)cc2F)n1 | 3.98 µM (active)
35 | O=C(COC(=O)c1ccc([N+](=O)[O-])o1)NC12CC3CC(CC(C3)C1)C2 | inactive
36 | NC(c1csc(NC(=O)Nc2cccc(C(F)(F)F)c2)n1)C1CCCCC1 (stereo not drawn) | 6.31 µM (active)
37 | COC(=O)c1ccc(C2CC(=O)Nc3cc(OC)c(OC)cc32)cc1 (stereo not drawn) | inactive
38 | Cc1oc2c(c1C(=O)N1CCOCC1)C(=O)c1ccccc1C2=O | 4.47 µM (active)
39 | O=C(Nc1ncccc1O)c1ccc(C(=O)c2ccccc2)cc1 | inactive
40 | COc1cccc(-c2n[nH]c3c2C(c2cccc(O)c2)N(C)C3=O)c1 (stereo not drawn) | inactive
41 | NC1=NC[C@@H](Cc2ccc(O)cc2)N1CC1CCCCC1 | inactive
42 | Cc1cccc(OCCCC(=O)Nc2sc3c(c2C(N)=O)CCC(C)C3)c1 (stereo not drawn) | inactive
43 | Cc1nn(-c2ccc(F)cc2)c(-n2cccc2)c1C(=O)N1CCN(c2ccccc2)CC1 | inactive
44 | COc1ccc(N(C)C(=O)CCS(=O)(=O)c2cccc3nsnc23)cc1 | inactive
45 | O=C1NC(Nc2nc3ccccc3s2)(C(F)(F)F)C(=O)N1C1CCCCC1 (stereo not drawn) | 7.94 µM (active)
46 | CC(C)c1ccc(NC(=O)C2CCN(c3nc(-c4ccc(C(C)C)cc4)no3)CC2)cc1 | inactive
47 | O=C(c1ccco1)N(Cc1cccs1)c1ccc(O)cc1 | inactive
48 | Cc1cccc(C)c1NC(=O)CN(C)C(=O)CCC(=O)c1ccccc1 | inactive
